Experimental data published in PubChem BioAssay (NCATS).
Results filed as inconclusive are left out. Where a call stands in place of a potency, no number is given. The source made the active and inactive calls. Calls come from the whole dose curve; as a rule, active = well fitted cell-killing curve with a large enough effect; inconclusive = small, poorly fitted or top-dose-only effect, or effect the other way; inactive = no such curve, though single readings can be large or run the other way.

Legend:
[1] = Viability qHTS for spleen associated tyrosine kinase inhibitor (SYKi) naive MV4-11 cells (AID 1963823); note: nearly all actives have a fitted effect of over 40% in size
Procedure, shortened: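 SYKi-naive MV4-11 AML cells, 500 per well, were exposed to library compounds for 72 hr at 37 C, 5% CO2. Viability was then read by CellTiter-Glo luminescence after 10 min at room temperature.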

[2] = Viability qHTS for spleen associated tyrosine kinase inhibitor (SYKi) drug resistant MV4-11 cells (AID 1963824); note: nearly all actives have a fitted effect of over 35% in size
Procedure, shortened: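 SYK inhibitor-resistant MV4-11 AML cells, 500 per well, added to predispensed compounds and incubated 72 hr at 37 C, 5% CO2. Viability measured by CellTiter-Glo luminescence after 10 min at room temperature.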
Potency is the fitted concentration of half-maximal effect.

Question: Which Potency [1] does the source give for `CC(C)(Cc1ccccc1)NCC(O)c1ccc(O)c(NS(C)(=O)=O)c1` (centres undefined) here?
Answer: inactive

Question: And the Potency [2]?
Answer: inactive

Question: For `C/C=C/C=C/C=C/C(=O)O[C@@H]1[C@@H](OC)C2=C(C(=O)N(C(C)C(=O)O)C2)[C@@]2(C)CCCC(C)(C)[C@H]12` (some centres undefined), which Potency [1] is on record?
Answer: inactive

Question: What about the Potency [2] of the same compound?
Answer: inactive

Question: For `CC(C)(O)CC(CO)NC(=O)CC(O)CC(=O)Cc1ccccc1` (centres undefined), which Potency [1] is on record?
Answer: inactive

Question: What about the Potency [2] of the same compound?
Answer: inactive

Question: What does the source list for `Clc1ccc(Nc2nc3ccccc3c3nc(C4CCCCC4)[nH]c23)cc1Cl`?
Answer: Potency [1]: 18.4 µM (active); Potency [2]: 8.2 µM (active)

Question: With `O=C(CC12CC3CC(CC(C3)C1)C2)Nc1cccc2nc(NCCNCCO)ccc12` as the compound, how does the Potency [1] read?
Answer: 18.6 µM (active)

Question: What about the Potency [2] of the same compound?
Answer: 16.4 µM (active)

Question: What does the source list for `CC1CC2(O)OC(=O)C3=C2C(CCC3)[C@@]12C[C@@H](c1ccoc1)OC2=O` (some centres undefined)?
Answer: Potency [1]: 0.321 µM (active); Potency [2]: inactive

Question: Which results are given for `CC1(CO)CCCC2(C)C1C(OC(=O)c1ccccc1)C=C1C(=O)OCC12O` (centres undefined)?
Answer: Potency [1]: 1.8 µM (active); Potency [2]: 1.61 µM (active)

Question: What does the source list for `COC(=O)C1=CO[C@@H](O[C@@H]2O[C@H](CO)[C@@H](O)[C@H](O)[C@H]2O)[C@@H]2C(C)CC(=O)[C@]12O` (some centres undefined)?
Answer: Potency [1]: inactive; Potency [2]: inactive

Question: Which Potency [1] does the source give for `C/C=C/C=C/C(CC(=O)O)Nc1ccc(C=O)cc1` (centres undefined) here?
Answer: inactive

Question: And the Potency [2]?
Answer: inactive

Question: For `C[C@@H]1CC2OC(=O)C3=C2C(CCC3O)[C@@]12C[C@@H](c1ccoc1)OC2=O` (some centres undefined), which Potency [1] is on record?
Answer: inactive

Question: What about the Potency [2] of the same compound?
Answer: inactive

Question: What does the source list for `CC(C)CC(=O)NCCn1cc(C(=O)O)c(=O)cc1C(O)c1ccccc1` (centres undefined)?
Answer: Potency [1]: inactive; Potency [2]: inactive

Question: For `CC(C)=CCC[C@](C)(O[C@@H]1O[C@H](CO)[C@@H](O)[C@H](O)[C@H]1O)[C@H]1CC[C@]2(C)[C@@H]1[C@H](O)CC1[C@@]3(C)CC[C@H](O)C(C)(C)C3[C@@H](O[C@@H]3O[C@H](CO)[C@@H](O)[C@H](O)[C@H]3O)C[C@]12C` (some centres undefined), which Potency [1] is on record?
Answer: inactive

Question: What about the Potency [2] of the same compound?
Answer: inactive
